From PubChem
Shown are actives, neighbours in structure and some others; about 8% of the full set was active somewhere.
Gal4-VP16 FLuc – VP16 counterscreen qHTS for inhibitors of ROR gamma transcriptional activity. Drosophila S2 Gal4-VP16 UAS-luciferase, luminescence, 20 h. Potency, µM (highest dose often 53.6 µM), for inactives: top-dose activity, negative = inhibition, actives largely listed as inhibitors. 3.5% of 310,000 active;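 note: Gal4-VP16 expression switched on by copper sulfate through the metallothionein promoter; potency is the fitted concentration of half-maximal effect; nearly all actives have a fitted effect of over 50% in size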
TSHR antag – Antagonists of the Thyroid Stimulating Hormone Receptor: HTS campaign | Thyrotropin receptor (Homo sapiens), P16473 | activity change, negative = inhibition, % at 11.5 µM | AID 504810, 2011 | TSHR-expressing cells, TSH-stimulated cAMP HTRF, 2 h; active compounds read low | 0.2% of 330,000 active;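 active = activity change below a set negative limit, meaning inhibition stronger than a set level, cut at about -70% in these data; inconclusive = activity change between two set negative limits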
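Freshly harvested TSHR cells receive pin-tooled compound, then EC80 TSH at 4nM final. After 2 hours at 37 deg C, antibody in lysis buffer and cAMP-d2 are added; 30 minutes at ambient temperature precede the HTRF read.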
RORgamma inh – qHTS for inhibitors of ROR gamma transcriptional activity; AID 2551, 2010; 5.4% of 310,000 active; Potency, µM (top dose mostly 53.6 µM), for the others: at the top dose activity change, negative = inhibition, most hits filed as inhibitors; Drosophila S2 Gal4-RORgamma UAS-luciferase reporter, 20 h; Nuclear receptor ROR-gamma (Mus musculus), P51450; note: potency is the fitted concentration of half-maximal effect; nearly all actives have a fitted effect of over 60% in size
Target sequence (P51450 whole entry, looked up, the tested form may be a part): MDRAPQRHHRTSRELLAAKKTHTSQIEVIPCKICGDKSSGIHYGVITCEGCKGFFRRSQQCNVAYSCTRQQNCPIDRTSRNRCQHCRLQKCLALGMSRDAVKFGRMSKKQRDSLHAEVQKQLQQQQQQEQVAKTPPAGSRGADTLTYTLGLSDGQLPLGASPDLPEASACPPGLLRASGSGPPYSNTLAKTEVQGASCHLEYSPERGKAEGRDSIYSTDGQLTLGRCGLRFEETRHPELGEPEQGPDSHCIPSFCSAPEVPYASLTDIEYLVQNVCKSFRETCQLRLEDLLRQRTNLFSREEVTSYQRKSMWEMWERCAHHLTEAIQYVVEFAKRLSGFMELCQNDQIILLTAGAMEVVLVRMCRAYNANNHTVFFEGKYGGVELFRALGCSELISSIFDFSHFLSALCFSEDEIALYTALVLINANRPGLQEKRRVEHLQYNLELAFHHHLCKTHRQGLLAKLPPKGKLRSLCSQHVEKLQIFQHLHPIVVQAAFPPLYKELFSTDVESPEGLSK
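A Gal4/UAS one-hybrid system in insect cells: metallothionein-promoter Gal4–ROR gamma fusion plus Photinus luciferase reporter. Copper sulfate 700 uM final, 20 hr ambient incubation, luminescent detection after 10 min with reagent.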
ELG1 repair inh – qHTS screen for small molecules that inhibit ELG1-dependent DNA repair in human embryonic kidney (HEK293T) cells expressing luciferase-tagged ELG1; HEK293T ELG1-luciferase reporter, luminescence, 16 h; DNA damage induced by 5-fluorouridine; Potency, µM (doses to about 46.1 µM), for the others: at the top dose activity change, negative = inhibition, hits mostly inhibitors; 2.3% of 330,000 active; note: potency is the fitted concentration of half-maximal effect; nearly all actives have a fitted effect of over 55% in size
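Luminescence from the luciferase reporter, measured 30 min after ONE-Glo reagent at room temperature, was the read-out. Beforehand, 2,000 cells per well were exposed for 16 hr at 37 °C to 5-fluorouridine together with compound or vehicle.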
FBPA coupling cs – qHTS Assay for Inhibitors of Fructose-1,6-bisphosphate Aldolase from Giardia Lamblia: Coupling assay counterscreen; coupling enzyme system counterscreen, AmpLite Red fluorescence; activity change, negative = inhibition, % at 58.2 µM, hits read low; 0.67% of 290,000 active; in the data active = activity change below about -30%
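Coupling enzymes only (glyceraldehyde-3-phosphate) + compound, at 57.5 uM final, 10 min RT; add substrate/coupling/AmpLite Red mix, 20 min RT; fluorescence ex 525/em 598 nm. Actives flag coupling-system interference.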
The depositor's hits bear a star; ? = inconclusive; / = not tested or not shown; [ ] = another dose, or the depositor's remark. Unless noted, calls come from the whole dose curve; as a rule, active = well fitted curve in the direction sought with a large enough effect; inconclusive = small, poorly fitted or top-dose-only effect, or another doubt; inactive = no such curve, though single readings can be large; an effect the other way counts as inactive or inconclusive. % is set by controls: 0 for no effect and ±100 for the full control effect.

SMILES	Gal4-VP16 FLuc	TSHR antag	RORgamma inh	ELG1 repair inh	FBPA coupling cs
CC(SCc1ccccc1)C(=O)NN=C1CCN(C)CC1 (stereo unspecified)	24%[0.365 µM]	12	7.1µM*	1%	0
Cc1cc(C)c2ccc(NN)nc2c1O	10µM*	1	6.3µM*	-10%	-1
Cc1c(C(=O)Nc2ccc3c(c2)OCO3)sc2ncn(CC(=O)N3CC(C)CC(C)C3)c(=O)c12 (stereo unspecified)	0%	4	17%	21µM*	1
Cc1cc(C)cc(NC(=O)CSc2nnc(Cc3cccn3C)n2-c2ccc(F)cc2)c1	11µM*	-1	?	-16%	-7
N#C/C(=C\c1cccc([N+](=O)[O-])c1)C(=O)NCc1cccnc1	?	1	?	21µM*	-1
Cc1nn(CCc2n[nH]c(=S)n2C)c(C)c1Br	11%	7	-26%	3%	-3
CCn1c(COc2ccccc2OC)nnc1SCC(=O)NC1CCCC1	-2%	8	15%	8%	1
OC[C@H]1O[C@H](n2cnc3c(NC4CCCC4)nc(Cl)nc32)[C@@H](O)[C@@H]1O	-10%	/	22%	/	-1
COc1ccc(/C=N/N=C2/NC(=O)C(c3ccccc3)S2)c(OC)c1 (stereo unspecified)	-3%[0.365 µM]	3	14µM*	14%	-1
O=C(COC(=O)/C=C/c1cccc(C(F)(F)F)c1)NC1CCS(=O)(=O)C1 (stereo unspecified)	/	-4	/	1%	/
CN(C)S(=O)(=O)c1cccc(NC(=S)NCc2ccco2)c1	-14%	47	-43%	?	10
CCc1nnc(NC(=O)c2ccc(S(=O)(=O)N(CCOC)CCOC)cc2)o1	6.3µM*	16	2.2µM*	3%	-1
C/C(CC(=O)Nc1ccc(Cl)c(C(F)(F)F)c1)=N\NC(N)=S	?	20	11µM*	?	2
COc1cc(-c2nnc(COC(=O)CSc3cc(C)c4ccccc4n3)o2)cc(OC)c1OC	-6%	7	-7%	?	1
CCOc1cccc(-c2nnc(SCC(=O)Nc3ccc(OC)c(OC)c3)n2N)c1	-11%	-2	16%	-26%	5
COc1ccc(-c2csc3nc(-c4ccc(C)cc4)oc(=O)c23)cc1OC	?	-3	-6%	9%	-1
CCCCCCOC(=O)C(C#N)c1nc2ccccc2nc1N1CCOCC1 (stereo unspecified)	1%	27	-32%	?	-9
CSc1ncccc1C(=O)N1CCCC(N2CCN(c3ccccc3F)CC2)C1 (stereo unspecified)	-9%	14	-1%	-8%	/
CCOC(=O)c1cnc2cc(F)c(F)cc2c1N1CCN(C)CC1	-2%	-1	9%	-18%	-1
Cc1cc(C)n(-c2nc(SCCN(C)C)c3c4c(sc3n2)COC(C)(C)C4)n1	7.1µM*	12	5µM*	18µM*	2
CCOc1ccccc1NC(=O)/C(C#N)=C/c1c(C)nn(-c2ccc(F)cc2)c1Cl	-10%	-8	0%	5%	4
COCCNC(=O)C(=O)N/N=C/c1cccs1	4%	2	8%	-1%	0
CN(C)S(=O)(=O)c1ccc(C(=O)Nc2nc3ccccc3[nH]2)cc1	?	2	11µM*	?	-2
CC1=C(C(=O)OCc2ccccc2)C(C2CC2)NC(=O)N1CCCCCC(=O)O (stereo unspecified)	?	/	17%	/	0
Cc1noc(C)c1S(=O)(=O)N1CCN(c2ccc([N+](=O)[O-])cc2)CC1	-4%	18	3%	5%	/
O=C(NNc1ccc(O)cc1)c1ccc(Br)cc1	3%	-9	-44%	5.8µM*	1
Cc1nc2sc(-c3ccccc3)cc2c(=O)n1N	?	-1	7.1µM*	?	-3
CCOC(=O)c1c(NC(=O)/C=C/C(=O)O)sc(C)c1-c1ccc(C)c(C)c1	6%	?	10µM*	-9%	17
